# The list is not random: actives were taken first. Their share in the collection is about 3.7%.
# FEN1 inhibitor – blocks human flap endonuclease 1 | P39748 | 390,000 compounds, 0.35% hits | Recombinant FEN1 flap cleavage, fluorescence, 15 min | Potency, µM (titrated, usually from 114 µM), for inactives: at the highest dose activity change, negative = inhibition, usual class: inhibitors; also: potency is read from the fitted curve at half-maximal effect; % is scaled to controls: 0 for no effect and ±100 for the full control effect; nearly all actives have a fitted effect of over 65% in size
#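 Enzyme 10 nM, 15 min RT preincubation with compound; start with substrate 50 nM final; reads at 0 and 15 min; qHTS titration, four-parameter Hill fit.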
# TCR activator – activates T cell receptor signaling; primary human leukocytes, anti-CD3, IL-2 HTRF, 48 h; Potency, µM (series often up to 9.22 µM), for the others: at the top dose activation of IL-2 secretion, most hits filed as activators; 330,000 tested, under 10 active; AID 504894; also: % of control where 0% means no effect
#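 Human primary leukocytes + a-CD3 beads + cpd, 48 hr; IL-2 in supernatant by HTRF (ex 320nm / em 665nm). No co-stimulatory signal supplied.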
# PLK1 PBD inh – PLK1 (human) polo-box domain binding inhibition; P53350; Plk1 PBD binding of FITC phosphopeptide, fluorescence polarization; Potency, µM, without a hit: max response, negative = inhibition, actives largely listed as inhibitors; 360,000 compounds, 2.8% hits; AID 720504; also: potency is read from the fitted curve at half-maximal effect; series mostly up to about 57 µM; % is scaled to controls: 0 for no effect and ±100 for the full control effect; nearly all actives have a fitted effect of over 65% in size
# PI5P4K alpha inh – inhibitors of human PI5P4K alpha; P48426; PI5P4Kalpha enzyme, ADP-Glo luminescence, 60 min; active compounds read low; max response, %; 330,000 compounds, 1.2% hits; AID 652105; active = max response of -50% or lower; inconclusive = between -30% and -50%; inactive = -30% or higher; also: value at the top dose of about 77 µM; % is scaled to controls: 0 for no effect and ±100 for the full control effect
# Target sequence (P48426 whole entry, looked up): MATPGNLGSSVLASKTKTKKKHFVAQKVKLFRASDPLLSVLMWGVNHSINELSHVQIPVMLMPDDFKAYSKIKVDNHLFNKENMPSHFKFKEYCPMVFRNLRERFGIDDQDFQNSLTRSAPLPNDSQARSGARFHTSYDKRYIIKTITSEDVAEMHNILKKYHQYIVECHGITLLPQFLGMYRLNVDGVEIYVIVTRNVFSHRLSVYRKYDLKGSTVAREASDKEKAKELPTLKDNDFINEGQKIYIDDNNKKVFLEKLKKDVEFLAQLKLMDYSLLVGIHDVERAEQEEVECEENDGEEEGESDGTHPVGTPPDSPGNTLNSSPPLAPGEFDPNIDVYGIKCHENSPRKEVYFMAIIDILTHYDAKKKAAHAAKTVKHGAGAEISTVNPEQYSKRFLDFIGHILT
#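 Single end-point luminescence (ADP-Glo) quantified ADP from PI5P4Kalpha turnover; ATP 5 microM final, 1 h at RT, 0.1% CHAPS and 0.28 mM EGTA in HEPES pH 7.4.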
# VDR inh – vitamin D3 receptor (human) inhibition; P11473; AID 504847; VDR-SRC2-3 peptide fluorescence polarization, 2 h; 400,000 compounds, 0.93% hits; Potency, µM, for inactives: max response, negative = inhibition, usual class: inhibitors; also: potency is read from the fitted curve at half-maximal effect; % is scaled to controls: 0 for no effect and ±100 for the full control effect
#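 VDR–SRC2-3 interaction, FP format. Cmpds 23 nl via pintool, brief spin, 2 h ambient incubation.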
# WRN inhibitor – WRN helicase (human) inhibition; Q14191; WRN helicase unwinding, fluorescent forked duplex, kinetic; Potency, µM (titrated, usually from 114 µM), inactives show top-dose activity change, negative = inhibition, actives largely listed as inhibitors; 360,000 compounds, 0.46% hits; AID 651768; also: potency is read from the fitted curve at half-maximal effect; % is scaled to controls: 0 for no effect and ±100 for the full control effect; nearly all actives have a fitted effect of over 55% in size
#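 Kinetic fluorescence helicase assay: unwinding of a quenched forked DNA duplex (100 nM final) with 2 mM ATP final raises red fluorescence (525/598 nm). Compounds sat 15 min at room temperature with 20 nM WRN beforehand.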
# * hit, by the source's call; u = inconclusive; x = no result given; ! = not confirmed by another sample; [ ] = another dose, or the depositor's remark. Unless noted, calls follow the shape of the dose curve; as a rule, active = well fitted curve in the direction sought with a large enough effect; inconclusive = small, poorly fitted or top-dose-only effect, or another doubt; inactive = no such curve, though single readings can be large; an effect the other way counts as inactive or inconclusive.
SMILES,FEN1 inhibitor,TCR activator,PLK1 PBD inh,PI5P4K alpha inh,VDR inh,WRN inhibitor
CCOC(=O)C(=C1Nc2ccccc2N1)n1c(-c2cnccn2)nc2ccccc21,x,x,-9%,-7,x,-5%
Cn1cnc(S(=O)(=O)N2CCC(C(=O)NCc3ccc(Cl)cc3)CC2)c1,16%,x,x,x,-1%,x
CC1(c2ccc([N+](=O)[O-])cc2)Nc2ccccc2S1 (stereo unspecified),-16%,-2%,6.7µM*,7,u,-3%
CC(C)(C)N/N=C1\CC(c2ccccc2)Oc2ccccc21 (stereo unspecified),-11%,4%[46.1 µM],30µM*,8,-5%,-8%
CC1CCCC(NC(=O)COC(=O)c2ccc([N+](=O)[O-])o2)C1C (stereo unspecified),u,-8%,-30%,0,-3%,2%
CCCCNS(=O)(=O)c1ccc2nc(-c3cccnc3)cc(C(=O)NCCC)c2c1,-9%,x,x,x,-4%,x
Cn1c(COc2ccccc2)nnc1SCC(=O)Nc1ccc2c(c1)OCO2,-3%,x,-4%,x,0%,-4%
CCc1ccc(C2CC(c3ccccc3)Nc3nc(N)nn32)cc1 (stereo unspecified),23%,-1%,-11%,0,-9%,1%
Cc1c(C(=O)Nc2nonc2-c2ccc(F)cc2)oc2ccc(F)cc12,-26%,8%,30µM*,-2,u,2%
CCn1cc(C(=O)NN)c(=O)c2cc(F)c(N3CCOCC3)cc21,u,5%,-1%,-5,24%,89µM*
CC1=NN(c2ccccc2)C(=O)/C1=C\c1ccc(Oc2ccc([N+](=O)[O-])cc2[N+](=O)[O-])cc1,-10%,-3%[46.1 µM],1.9µM*,-29,u,-36%[57.1 µM]
CC(NCC(O)COCCC12CC3CC(CC(C3)C1)C2)c1ccccc1 (stereo unspecified),-21%,2%,30µM*,2,-7%,-5%
CN(C)S(=O)(=O)c1cccc(NC(=S)Nc2cccc3cnccc23)c1,u,3%,17µM*,u,u,-35%
CCC1(C)OC(=O)N(CCCn2ccnc2C)C1(C)O (stereo unspecified),-12%,-1%,-8%,4,-2%,0%
CCCc1cc(=O)[nH]c2nnc(SCC(=O)Nc3nccs3)n12,14%,9%,-2%,-6,11%,-5%
CCCN(CCC)CCNC(=O)c1cc2c(-c3ccc(Cl)cc3)nn(C)c2s1,u,7%,0%,3,10%,14%
CCc1c(C)nc(SCC(=O)N2CCCCC2CC)[nH]c1=O (stereo unspecified),12%,-3%,24µM*,-18,u,2%
COc1ccc(NC(=O)c2cnc3cc(C)ccn3c2=O)c(OC)c1,-2%,x,x,x,1%,x
COc1ccccc1-n1ccnc1SCC(=O)NCc1ccco1,-1%,4%,24µM*,-10,u,-7%
COC(=O)c1ccccc1Nc1cc(C)nc2nc(C)nn12,-15%,-2%,21µM*,-6,u,-6%
CCc1ccc(-n2nc(C)c3c(C(=O)Nc4cccc(C(F)(F)F)c4)cc(C)nc32)cc1,-3%,x,x,x,2%,x
O=C1N/C(=N/O)S/C1=C/c1cccnc1,15%,-6%,24µM*,-55*,-20%,-2%
O=[N+]([O-])c1ccc(O)c2ncccc12,u,9%,-13%,-1,40µM*!,-7%
Cc1c(C(=O)N/N=C/c2ccc(-c3ccccc3[N+](=O)[O-])o2)sc(N)c1C#N,10%,0%[46.1 µM],u,-53*,u,u

# Assay outcomes as filed in PubChem.
